# High-throughput results from PubChem.
# A selection: hits, their analogues and other compounds. The true share with any hit is near 2.3%.
# A549 tox = counter-screen for Nrf2 inhibitors: cytotoxicity in A549 cells | A549 ARE-Fluc cells, CellTiter-Fluor viability, 18-24 h | Potency, µM (series often up to 46 µM), inactives show top-dose activity change, negative = cytotoxicity, most hits filed as inhibitors | hit rate 0.16% among 390,000 | AID 504648; further: on the % scale 0 is the no-effect control and ±100 the full control effect
#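 A549 ARE_Fluc cells in 5% FBS OPTI-MEM were exposed to compounds in concentration-response for 18-24 h at 37 deg C. Viability was read by CellTiter-Fluor fluorescence (Ex 405/Em 525) after 30 min, before the luciferase read.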
# Rango release inh = inhibition of RanGTP-driven Rango-importin beta dissociation; AID 540253; Potency, µM (titrated, usually from 46.1 µM), for the others: at the top dose activity change, negative = inhibition; O95149+P62826; Biochemical FRET Rango-importin beta, RanGTP-induced dissociation; hit rate 0.071% among 340,000; calls by dose curve; further: % of control where 0% means no effect; nearly all actives have a fitted effect of over 45% in size
#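 Compounds sat 5 min at room temperature with 0.1 uM Rango biosensor plus 0.25 uM importin beta, then FRET pre-read. RanGTP-RCC1 (0.6 uM Ran, 2mM GTP, 0.2 uM RCC1) added for 45 min, and the CFP/YFP post-read measured blocked complex dissociation.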
# Rango-impB inh = Rango-importin beta binding inhibition; hit rate 0.031% among 340,000; Q14974; Potency, µM (doses to about 92.2 µM), inactives show top-dose inhibition of complex formation; Rango CFP/YFP FRET sensor + importin beta, 45 min; calls by dose curve;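 further: 0% = DMSO wells and 100% = buffer wells lacking importin beta; nearly all actives have a fitted effect of over 15% in size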
#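 FRET biosensor Rango (snurportin 1 IBB between N-terminal EYFP and C-terminal Cerulean), 50 nM in PBS/1 mM DTT/0.02% Tween-20/0.1% BSA, preincubated 5 min RT with compound; 0.125 microM importin beta added, 45 min RT, CFP/YFP FRET ratio read.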
# Nrf2 block = Nrf2 pathway inhibition; AID 504444; A549 ARE-Fluc reporter, luciferase luminescence, 18-24 h; Potency, µM (top dose mostly 46 µM), for the others: at the highest dose activity change, negative = inhibition, hits mostly inhibitors; hit rate 2.1% among 360,000; further: on the % scale 0 is the no-effect control and ±100 the full control effect; nearly all actives have a fitted effect of over 60% in size
#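 Nrf2 activity is the BugLite luminescence, read 15 min after reagent at room temperature, following CellTiter-Fluor cytotoxicity readout (30 min, 37C). Compound titrations were applied for 18-24 h to 5000 A549 ARE_Fluc cells/well in 5% FBS OPTI-MEM.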
# Nrf2 ARE act = Nrf2 pathway activation. AREc32 ARE-luciferase reporter (MCF7-derived line), luminescence, 24 h. Potency, µM (doses to about 46.1 µM), for the others: at the top dose activation, actives largely listed as activators. hit rate 0.31% among 410,000; further: % of control where 0% means no effect; nearly all actives have a fitted effect of over 65% in size
#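 Each well held 1000 AREc32 cells, which were incubated with compound for 24 hr at 37 deg C after overnight attachment, and ARE reporter activity was quantified by firefly luciferase luminescence.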
# Numbers without * were called inactive; ? = inconclusive; / = not tested or not shown; [ ] = dose if it differs, or a comment. Unless noted, the call rests on the fitted dose curve; in most records, active means well fitted curve in the direction sought with a large enough effect; inconclusive means small, poorly fitted or top-dose-only effect, or another doubt; inactive means no such curve, though single readings can be large; an effect the other way counts as inactive or inconclusive. Potency means the concentration at half of the fitted maximal effect.
SMILES,A549 tox,Rango release inh,Rango-impB inh,Nrf2 block,Nrf2 ARE act
COc1ccc2nc(SCCOC(=O)Nc3ccc(Cl)cc3)nc(C)c2c1,?,-3.6%,-4.8%,23.1µM*,0.2%
O=C(Nc1cccc(S(=O)(=O)N2CCCC2)c1)c1ccc2c(=O)n3c(nc2c1)CCCCC3,-16.8%,0.9%,0.7%,11.6µM*,-0.2%
COc1ccc(CCNc2nc(-c3ccncc3)cs2)cc1OC,6.9%,10.8%,-1.6%,-29.8%,0.7%
CC(C)(C)c1ccc(C(=O)Nc2cccc([N+](=O)[O-])c2)cc1,-11.1%,-3.9%,3.3%,?,9.7%
O=S(=O)(C/C(=C/CO)S(=O)(=O)c1ccccc1)c1ccccc1,16.4µM*,-8.1%,-1.8%,?,?
Oc1ccc(N2CCN(c3ncnc4sc5c(c34)CCC5)CC2)cc1,-10.7%,2.4%,-1.0%,14.6µM*,-0.5%
Cc1ccccc1CN1CCN(C(=O)CC(C)C)CC1,-12.6%,3.6%,5.4%,2.4%,-0.5%
Cc1cc(=O)c2cc(C(=O)Nc3ccccc3C)ccc2[nH]1,6.5%,/,/,20.6µM*,-0.1%
O=C(c1ccccc1)N1CCN(c2nc(-c3cccs3)nc3ccccc23)CC1,-11.1%,/,/,?,/
CCCCCCCC[n+]1c(C)n(-c2ccccc2)c2ccc(NC(C)=O)cc21,-12.4%,0.1%,-1.1%,11.6µM*,-0.2%
O=C1CCCC2=C1C(c1cccs1)n1nc(SCc3ccccc3F)nc1N2 (centres undefined),-27.0%,0.3%,-4.3%,18.4µM*,0.1%
Cc1ccc2cc(C#N)c(NCCNC(=O)C3CC3)nc2c1C,-18.5%,?,?,7.31µM*,-0.4%
Cc1ccc(-n2nc3c(c2NC(=O)c2ccc4c(c2)OCO4)CS(=O)C3)c(C)c1 (centres undefined),2.3%,10.0%,-1.3%,5.7%,0.2%
COc1cc(CNCc2ccc(OC)c(OC)c2OC)cc(OC)c1,-4.1%,0.7%,-0.7%,9.2µM*,0.3%
CCCCCN(C(=O)CCC(=O)OCC(=O)c1ccc(C(C)CC)cc1)c1c(N)n(CCCC)c(=O)[nH]c1=O (centres undefined),?,18.7%,0.7%,10.3µM*,5.8%
O=C1CCC(C(=O)OCC(=O)c2ccccc2)N1 (centres undefined),0.8%,30.5%,-1.4%,3.9%,-0.4%
CCCCCn1c(=O)[nH]c2cc(C(=O)NC3CCN(Cc4ccccc4)CC3)ccc2c1=O,1.1%,39.6%,2.0%,-13.4%,2.3%
COc1cc(/C=C/C(=O)c2ccc(NS(=O)(=O)c3ccc(C)cc3)cc2)ccc1OC(F)F,-1.9%,-6.9%,2.3%,3.5%,?
Cc1ccc(NC(=O)c2ccccc2F)cc1S(=O)(=O)N1CCCCCC1,-10.8%,4.2%,2.1%,16.4µM*,5.8%
Nc1ncnc2c1ncn2C1OCC(O)C1O (centres undefined),/,/,/,/,-1.6%
COC(=O)c1ccc(NC(=O)C2CCN(C(=O)c3cc(OC)c(OC)c(OC)c3)CC2)cc1,-6.2%,8.6%,-1.8%,4.9%,-0.5%
COc1ccc(NC(=O)/C(Cl)=C(/Cl)S(=O)Cc2ccccc2Cl)cn1 (centres undefined),14.6µM*,2.4%,1.4%,-134.8%,-2.9%
O=C(Nc1ccc(S(=O)(=O)Nc2ncccn2)cc1)C1COc2ccccc2O1 (centres undefined),1.2%,18.3%,-0.4%,?,0.4%
CC(=O)N1CCc2cc(Br)cc(S(=O)(=O)N3CCC(C)CC3)c21,1.2%,/,/,1.4%[9.27 µM],0.5%
CCOC(=O)c1cccc(NC(=O)c2cc3c(Cl)nc4ccc(C)cc4c3s2)c1,14.1%,/,/,?,-0.2%
SMILES,A549 tox,Rango release inh,Rango-impB inh,Nrf2 block,Nrf2 ARE act
CCCCC(=O)NC(c1ccc(Cl)cc1)c1ccc2cccnc2c1O (centres undefined),-4.7%,2.9%,1.1%,6.7%,0.0%
CCC(C)NC(=O)NCc1ccccc1F (centres undefined),0.0%,22.6%,-1.6%,1.4%,0.0%
Oc1cccc2ccc(/C=C/c3cccs3)nc12,-0.1%,-21.6%,-7.5%,/,3.16µM*
O=C(c1ccc(S(=O)(=O)Cc2cc(F)ccc2F)c([N+](=O)[O-])c1)N1CCCC1,-3.5%,17.4%,-4.6%,?,8.91µM*
O=C(Nc1nc(-c2ccc(Cl)cc2)cs1)c1cccnc1,-0.5%,0.3%,-1.5%,?,0.3%
CSc1ncccc1C(=O)Nc1cccc(S(=O)(=O)N(C)c2ccccc2)c1,-19.8%,10.5%,1.6%,11.6µM*,1.0%
COc1ccc(S(=O)(=O)N2CCN(CCCOc3ccc(F)cc3)CC2)cc1OC,-0.2%,-11.8%,?,23.1µM*,0.3%
Cc1nn2c3ccccc3nc2c2ccccc12,-11.1%,-1.7%,0.8%,-6.6%,7.94µM*
COc1ccc(NC(=O)CSc2nc(-c3cccc(C)c3)[nH]c2-c2ccccc2)cc1OC,?,/,/,23.1µM*,-0.9%
O=C(O)c1cc(F)c(S(=O)(=O)N2CCN(S(=O)(=O)c3ccc4c(c3)OCCO4)CC2)cc1F,-2.9%,/,/,?,/
CCOc1ccccc1NC(=O)Cn1c(=O)n(Cc2ccc(OC)cc2)c(=O)c2oc3ccccc3c21,7.8%,/,/,-1.0%,0.2%
CCOC(=O)c1c(-c2ccccc2)csc1NC(=O)CSc1nnc(C)s1,-10.4%,-5.8%,-4.0%,13µM*,0.8%
N=c1c2c(ncn1-c1ccccc1)Oc1ccc3ccccc3c1C2c1ccc2c(c1)CCO2 (centres undefined),16.4µM*,/,/,?,/
COc1ccc(CN(C(=O)CSc2nnc(-c3ccccc3C)o2)c2ccc(F)cc2)cc1,6.8%,-4.8%,-1.2%,/,1.1%
CCOC(=O)c1cc(C(=O)NCc2ccc(Cl)cc2Cl)nn1C,-17.0%,14.3%,0.5%,20.6µM*,0.2%
COc1ccccc1N1CCN(Cc2ccc(-c3ccccc3[N+](=O)[O-])o2)CC1,-1.5%,22.1%,0.0%,23.1µM*,9.2%
Cc1ccc2cc(C(c3nnnn3Cc3ccccc3)N3CCc4ccccc43)c(=O)[nH]c2c1 (centres undefined),-0.7%,23.1µM*,?,/,0.4%
Cc1nc(SCc2ccccc2)c2ccsc2n1,-1.1%,-7.7%,3.0%,-23.5%,?
Cc1cccc(Cn2cc(/C=C/[N+](=O)[O-])c3ccccc32)c1,/,-0.6%,?,16.4µM*,-3.1%
CCc1ccc(CN(C(=O)c2ccc(OC)cc2)C2CCS(=O)(=O)C2)cc1 (centres undefined),-13.8%,/,/,-34.2%,4.0%
CCCCN(C(=O)CSCc1ccc(C)cc1)c1c(N)n(CCC)c(=O)[nH]c1=O,-9.9%,0.0%,-1.6%,0.5%,-0.1%
CC(C)(C)c1ccc(Oc2ccc(N)cn2)cc1,-4.3%,19.3%,-4.2%,18.4µM*,-1.5%
CC1CCC2(CC1)NC(=O)N(CC(=O)N(Cc1ccccc1)C(C)(C)C)C2=O (centres undefined),7.7%,-6.3%,-0.3%,3.6%,-0.6%
COc1ccc(C(=O)Nc2ccc(C)c(S(=O)(=O)N3CCCCCC3)c2)cc1,-18.8%,-0.5%,-0.1%,20.6µM*,2.3%
Cc1nc2ccc(NS(=O)(=O)c3c(C)c(C)cc(C)c3C)cc2s1,-10.8%,0.4%,-0.4%,14.6µM*,-0.5%
